# In article PMC4336329 (PLoS ONE, 2015):
# About 14,000 (4.5%) of roughly 310,000 compounds showed an effect of 50% or more. The effect is printed as a negative number. The full list was thinned out, with strong results kept by preference.
# Target: human ether-à-go-go-related gene (hERG) potassium channel (human, UniProt Q12809)
# Assay: primary screen, population patch clamp on CHO cells stably expressing hERG; higher = less effect of the substance
# 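Further: peak tail current of the secondary pulse compared with the same well before compound.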
# Sequence of human ether-à-go-go-related gene (hERG) potassium channel (Q12809 whole entry, looked up): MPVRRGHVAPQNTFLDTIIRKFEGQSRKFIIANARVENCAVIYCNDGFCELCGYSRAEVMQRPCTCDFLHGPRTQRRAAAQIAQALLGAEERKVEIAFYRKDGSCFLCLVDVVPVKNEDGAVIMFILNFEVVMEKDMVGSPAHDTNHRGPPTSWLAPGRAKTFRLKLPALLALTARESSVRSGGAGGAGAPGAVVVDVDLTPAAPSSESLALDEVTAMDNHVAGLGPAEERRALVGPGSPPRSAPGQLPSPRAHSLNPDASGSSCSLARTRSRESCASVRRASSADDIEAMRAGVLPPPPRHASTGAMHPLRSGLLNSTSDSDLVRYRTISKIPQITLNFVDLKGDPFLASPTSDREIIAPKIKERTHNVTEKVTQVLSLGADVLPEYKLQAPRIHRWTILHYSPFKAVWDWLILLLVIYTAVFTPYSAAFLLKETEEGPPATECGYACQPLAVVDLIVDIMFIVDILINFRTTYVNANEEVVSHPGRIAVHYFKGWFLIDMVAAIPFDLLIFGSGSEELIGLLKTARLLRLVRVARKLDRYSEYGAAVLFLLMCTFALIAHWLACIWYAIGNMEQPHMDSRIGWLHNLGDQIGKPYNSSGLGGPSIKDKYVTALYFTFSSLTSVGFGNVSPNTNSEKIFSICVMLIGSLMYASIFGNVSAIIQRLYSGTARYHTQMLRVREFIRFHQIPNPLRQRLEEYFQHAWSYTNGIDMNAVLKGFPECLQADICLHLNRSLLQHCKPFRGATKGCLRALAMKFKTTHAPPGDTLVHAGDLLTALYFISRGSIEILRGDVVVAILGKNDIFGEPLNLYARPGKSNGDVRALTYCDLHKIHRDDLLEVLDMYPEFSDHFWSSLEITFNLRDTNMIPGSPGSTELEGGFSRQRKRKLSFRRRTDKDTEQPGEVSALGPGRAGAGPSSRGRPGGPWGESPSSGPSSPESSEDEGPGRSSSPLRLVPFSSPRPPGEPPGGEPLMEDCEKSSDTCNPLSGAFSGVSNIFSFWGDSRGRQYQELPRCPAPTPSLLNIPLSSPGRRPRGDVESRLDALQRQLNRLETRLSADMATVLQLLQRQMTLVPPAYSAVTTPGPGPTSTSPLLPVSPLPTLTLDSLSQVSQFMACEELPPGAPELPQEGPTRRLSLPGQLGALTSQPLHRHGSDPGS
row,Compound,"hERG current change (%, negative = inhibition) at 10uM [%]"
1,Cc1ccc(NC(=S)NCC2CCCO2)cc1C (stereo not drawn),-1.97
2,Cn1c(=O)[nH]c(=O)c2c1nc(SCCN1CCOCC1)n2CCCc1ccccc1,-46.9
3,O=C(Nc1ccc([N+](=O)[O-])cc1)c1nc[nH]c1C(=O)NC1CCCCC1,16.2
4,CN(c1ccc(C(=O)N2CCN(Cc3ccccc3)CC2)cc1)S(=O)(=O)c1ccc(Cl)cc1,-24.9
5,O=C(c1ccc(CN2CCOCC2)cc1)N1CCN(c2ccccc2)CC1,3.02
6,CCN1C(=O)C(=Cc2c(C)n(CC(=O)NCC3CCCO3)c3ccccc23)C(=O)N(CC)C1=S (stereo not drawn),27.5
7,Cc1ccc(C(=O)NCCN2CCOCC2)c(Cl)c1,5.79
8,O=C(CSc1nnc(Cc2cc(=O)[nH]c(=O)[nH]2)n1-c1ccc(Cl)cc1)NC1CCCC1,10.7
9,Cc1ccc2cc3cc(C(=O)NCCCN4CCCC4)oc3nc2c1,-15.5
10,CC1CN(C(=O)c2ccc(-c3cccc(C(F)(F)F)c3)o2)CC(C)O1 (stereo not drawn),-43.7
11,Cc1ccc(NC(=O)[C@H](NC(=O)[C@@H]2Cc3ccccc3CN2)c2ccccc2)c(C)c1,-60.7
12,O=C(O)c1cc(-c2ccccc2)n(-c2ccc(Cl)cc2Cl)n1,21.5
13,COc1ccccc1N(CC(O)CN1CCCC1)S(=O)(=O)c1ccccc1 (stereo not drawn),-4.48
14,CCN1CCC(N2CCN(c3ccc(Cl)cc3)CC2)CC1,-18.8
15,Cc1cc(C)cc(NC(=O)CSc2nnc(-c3cc(C)[nH]n3)n2N)c1,12.5
16,COc1ccc(N2CCN(C(=O)Cn3cnc4c3c(=O)n(C)c(=O)n4C)CC2)cc1,5.48
17,Cc1ccc(NS(=O)(=O)c2ccc3[nH]c(=O)[nH]c3c2)cc1,21
18,OC(COc1cccc2ccccc12)CN1CCN(c2ccccc2)CC1 (stereo not drawn),-33.2
19,N#C/C(=C\c1ccccc1)C(=O)NC1CC1,11.3
20,O=C(O)c1ccc(CSCc2ccccc2F)o1,-1.86

row,Compound,"hERG current change (%, negative = inhibition) at 10uM [%]"
1,O=C1N(Cc2cccnc2)C[C@@H]2C[C@@H](c3ccc(C(F)(F)F)cc3)N3CCC[C@@]123,-53.9
2,CCN(C(=O)COC(=O)c1ccc(C)c(S(=O)(=O)N2CCOCC2)c1)C1CCS(=O)(=O)C1 (stereo not drawn),1.32
3,CN1CCN(C(=O)C2=C[C@H](c3ccc(Br)cc3)C[C@H](OCCCCO)O2)CC1,-47.7
4,O=S(=O)(N/N=C/c1ccc(N2CCOCC2)cc1)c1ccc(Br)cc1,15.1
5,COc1ccc(N(CC(=O)Nc2ccc(F)cc2F)S(=O)(=O)c2c(C)nn(C)c2C)cc1,-12.4
6,COc1ccc(-n2cc(CN3CCC(OC)CC3)c(-c3cccc(F)c3)n2)cc1,-13.5
7,Cn1cccc1CC(=O)NNC(=O)Nc1cccc(Cl)c1,18.9
8,CCOC(=O)c1ccc(NC(=O)N2CCN(c3cccc(OC)c3)CC2)cc1,-16.5
9,O=C(COC(=O)c1ccc(O)cc1)NC1CCCCCC1,7.22
10,Cc1sc2nc(C(C)C)nc(SCC(=O)N3CCN(C(=O)c4ccco4)CC3)c2c1C,-72.3
11,CCOc1cccc(C2C(C(=O)c3ccc(C)o3)=C(O)C(=O)N2c2nccs2)c1 (stereo not drawn),0.752
12,O=S(=O)(c1ccc(F)cc1)N1CCC(c2nc3ccccc3[nH]2)CC1,-2.46
13,CCCc1nnc(SCC(=O)O)n1/N=C/c1ccc2c(c1)OCO2,-7.5
14,Cc1ccc(OCc2ccc(C(=O)N3CCOCC3)cc2)cc1C,-12.7
15,COc1ccc(N2C(=O)CCC(C(=O)N3CCN(c4ccccn4)CC3)C2c2ccc(F)cc2)cc1 (stereo not drawn),-48.2
16,COc1ccc(N2CC(C(=O)N3CCC4(CC3)CC(=O)c3ccccc3O4)CC2=O)cc1 (stereo not drawn),-78.1
17,Cc1ccc2nc(C)c3c(c2c1)N(c1ccc(F)cc1)CC3,-92.2
18,COc1cc(O)c(C(CC(=O)N2CCCC(C)C2)c2cc(OC)c(OC)c(OC)c2)c(OC)c1 (stereo not drawn),2.69
19,CN1CCN(C(=O)c2ccc3c(c2)NC(=O)/C(=C/c2ccccc2)S3)CC1,-16
20,c1cc(-c2sc(-c3ccncc3)c(-c3ccncc3)c2-c2ccncc2)ccn1,-66.6

row,Compound,"hERG current change (%, negative = inhibition) at 10uM [%]"
1,Cc1ccc(NCc2nnc(SCC(=O)NCc3ccco3)n2CC2CCCO2)cc1Cl (stereo not drawn),-7.7
2,COCCC1CCCCN1Cc1cn(-c2ccccc2)nc1-c1ccc2c(c1)OCO2 (stereo not drawn),-55.8
3,Cc1ccn2c(CNCC3OCCc4ccccc43)c(C(=O)N3CCCCCC3)nc2c1 (stereo not drawn),-62.9
4,COc1cccc(CNCC(O)COc2ccc(C(=O)c3ccccc3)cc2)c1 (stereo not drawn),-34.7
5,CSCCCNC(=O)c1ccc(OC2CCN(CCc3ccccc3)CC2)cc1,-75.2
6,CCOC(=O)c1c(C)[nH]c(C)c1S(=O)(=O)N(C)CC(=O)Nc1ccccc1C,14.4
7,Brc1ccccc1CN1CCN(Cc2c[nH]c3ccccc23)CC1.O=C(O)C(=O)O,-20.1
8,CCOc1ccccc1N1CCN(C/C=C/c2ccc(N(C)C)cc2)CC1,-60.1
9,Cc1ccc(CN2CCN(Cc3ccc(-n4cccn4)cc3C)CC2CCO)cc1 (stereo not drawn),-78.6
10,NC(=O)Cn1c(=O)n(CCc2ccccc2)c(=O)c2c3c(sc21)CCCC3,-15
11,CCCCNc1c2c(nc3c(-c4ccccc4)c(C)nn13)CCC2,-3.59
12,CCOC(=O)C(Cc1ccccc1)(NC(C)=O)C(=O)OCC,7.61
13,CC1CCc2c(nc3sc4c(c3c2N)CCCC4)C1 (stereo not drawn),-11.5
14,COC(=O)c1ccc(CSc2nnc(CS(=O)Cc3ccc(Br)cc3)n2-c2ccccc2)cc1 (stereo not drawn),-12
15,COc1cccc(/C=N/NC(=O)c2cc(-c3cccn3C)n[nH]2)c1,-61.1
16,CS(=O)(=O)c1ccc(C(=O)OCC(=O)NC2CCS(=O)(=O)C2)cc1[N+](=O)[O-] (stereo not drawn),10.3
17,CCN(CC)C(=O)c1sc(NC(=O)Cc2cccs2)c(C#N)c1C,-6.24
18,O=C(O)CCNC(=O)OCC1c2ccccc2-c2ccccc21,-6.49
19,COc1ccc(NC(=O)CN2C3CCC2CC(O)(c2cccnc2)C3)cc1OC (stereo not drawn),0.385
20,O=C(CCc1ccncc1)N1CCCC(Nc2ccc(F)c(F)c2)C1 (stereo not drawn),-56
